Screening results as filed in PubChem BioAssay.
PrPC TRFRET = cell surface PrPC inhibition, primary TR-FRET screen; P04156; TR-FRET read-out; inhibition, % at 13.8 µM; 370,000 compounds, 0.43% hits; in the data active = inhibition above about 24%
3CLpro inhibitor = SARS-CoV 3CLpro protease inhibition | P0C6X7 | recombinant SARS-CoV 3CLpro, quenched FRET peptide cleavage | inhibition, % at 6 µM | 290,000 compounds, 0.14% hits; in the data active = inhibition above about 12%
Sa ugtP lethal = kills S. aureus RN4220 lacking UgtP; AID 1259309; 330,000 compounds, 0.54% hits; S. aureus RN4220 ugtP deletion, OD600 growth, 16 h; growth inhibition, % (test concentration not listed); in the data active = growth inhibition above about 68%
BJeLR viability = kills HRASV12-expressing BJeLR cells. BJeLR (HRASV12) viability, CellTiter-Glo ATP luminescence, 48 h. AID 1554. 300,000 compounds, 0.17% hits. inhibition, % (test concentration not listed); in the data active = inhibition above about 50%
DUSP3 inh = DUSP3 (human) phosphatase inhibition; P51452; recombinant VHR phosphatase, pNPP absorbance; inhibition, % at 13.3 µM; 290,000 compounds, 0.52% hits; AID 1654; in the data active = inhibition above about 50%
Target sequence (P51452 whole entry, looked up): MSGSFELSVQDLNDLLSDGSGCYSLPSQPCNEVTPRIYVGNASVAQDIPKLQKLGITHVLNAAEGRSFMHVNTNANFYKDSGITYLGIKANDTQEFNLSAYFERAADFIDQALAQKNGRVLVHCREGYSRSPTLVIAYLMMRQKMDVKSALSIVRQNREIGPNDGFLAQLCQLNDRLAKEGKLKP
Sa RN4220 lethal = kills Staphylococcus aureus RN4220; S. aureus RN4220 growth, OD600, 16 h; inhibition, % (test concentration not listed); 330,000 compounds, 0.33% hits; in the data active = inhibition above about 85%
Numbers stand for hits; i = inactive; nt = no result shown. In the library only some 1.4% were active in any assay of this set; here they are far more common.

SMILES | PrPC TRFRET | 3CLpro inhibitor | Sa ugtP lethal | BJeLR viability | DUSP3 inh | Sa RN4220 lethal
O=C1C2C(C=Cc3ccccc3)N3C(=O)CN(CC4CC4)C(=O)[C@@]3(Cc3ccccc3)C2C(=O)N1c1ccccc1 (some centres undefined) | nt | nt | i | nt | nt | i
COCc1cc(N2CCCCC2)nc(-c2ccccc2)n1 | i | i | i | i | i | i
C=CCOc1ccccc1CN(C(=O)CCl)c1ccc2c(c1)OCO2 | i | i | nt | 125 | i | nt
COC(=O)C1=C(c2cccc(C#N)c2)CC2CCC1N2C(=O)NCc1ccc(F)cc1 (centres undefined) | nt | nt | i | nt | nt | i
O=C(Nc1ccc(N2CCN(C(=O)c3ccccc3)CC2)cc1)c1ccc(Br)o1 | i | i | i | i | i | i
CCCCC(CC)COC1(c2ccccc2)OC(=O)c2ccccc21 (centres undefined) | i | i | 86 | i | i | i
CC1CCC(N2CCN(c3ccc([N+](=O)[O-])cc3)CC2)CC1 (centres undefined) | i | i | i | i | i | i
COc1ccc(C(=O)c2cc([N+](=O)[O-])ccc2N2CCOCC2)cc1 | i | i | i | 59 | i | i
COC(=O)C(Cc1ccccc1)NS(=O)(=O)NC(Cc1ccccc1)C(=O)OC (centres undefined) | nt | nt | i | nt | nt | i
COC(=O)C1=C(C)N(Cc2ccccc2)C(=NCc2cccc(C(F)(F)F)c2)N[C@H]1c1cccc(F)c1 | i | i | nt | 99 | i | nt
Cc1nc(-c2cccc(NC(=O)C(C)Oc3ccccc3)c2)cs1 (centres undefined) | i | i | 100 | i | i | 99
O=S(=O)(c1ccc(Cl)c(Cl)c1)c1snnc1-c1ccccc1 | nt | i | i | 53 | i | i
O=C(C(=CO)N=Nc1ccccc1)c1ccc(Cl)cc1 | nt | nt | i | nt | nt | i
COc1c(N2CC3CCCNC3C2)c(F)cc2c(=O)c(C(=O)O)cn(C3CC3)c12 (centres undefined) | nt | nt | 99.9 | nt | nt | 100.6
CCCc1ccc(Oc2cn[nH]c2-c2ccc(O)cc2O)cc1 | i | i | 90 | nt | i | i
O=C(COC(=O)c1ccc([N+](=O)[O-])s1)Nc1ccc(F)cc1 | i | nt | i | nt | nt | i
CC(=O)c1ccc(NC(=O)CO/N=C(\C)c2cccs2)cc1 | i | i | nt | i | i | nt
Cc1ccccc1N(CC(=O)NCc1ccccc1)C(=O)CCC(=O)Nc1nccs1 | i | i | i | i | 51 | i
O=c1[nH]c(=O)n(C2CC(O)C(CO)O2)cc1F (centres undefined) | nt | nt | 99 | nt | nt | 99
COc1ccc(C2=Nc3nc(-c4ccccc4)cn3C(c3ccc(OC)cc3)C2)cc1 (centres undefined) | i | i | 85.2 | i | i | i
O=C(NCCO)c1cccc(-c2cc(Nc3ccc(OC(F)(F)F)cc3)ncn2)c1 | i | nt | nt | nt | nt | nt
Cc1nc(-c2cccc(NS(=O)(=O)c3ccc4ccccc4c3)c2)cs1 | i | i | 91 | i | i | i
Cc1cnc(C(=O)OCc2ccc(Br)cc2F)cn1 | i | i | i | i | 57.6 | i
CSc1ccc(Cl)c(C(=O)NCCOc2cc(C(C)C)ccc2C)c1 | i | i | 97.3 | i | i | 96.3
O=[N+]([O-])c1ccc(-c2nc(Nc3cccc(O)c3)c3ccccc3n2)cc1 | i | i | 83 | i | i | 85
SMILES | PrPC TRFRET | 3CLpro inhibitor | Sa ugtP lethal | BJeLR viability | DUSP3 inh | Sa RN4220 lethal
O=C(Oc1ccc(N2C(=O)CCC2=O)cc1)c1ccco1 | i | i | i | i | i | i
CCOc1cc(C=NO)cc(Br)c1OCc1ccc(Cl)cc1 | nt | nt | 90.9 | nt | nt | i
CN1CCN(C(=O)C2=CC(c3coc4ccccc4c3=O)CC(OCCCCO)O2)CC1 (centres undefined) | nt | nt | i | nt | nt | i
Cc1ccccc1OCC(=O)NCCNC(=O)c1ccccn1 | i | i | i | i | 54 | i
CCCCCc1ccc(OCCCC[n+]2cccc(C)c2)c(CCCCC)c1 | i | i | nt | i | i | nt
COc1cc(C=CC(=O)N2CCN(CC(O)COc3ccccc3)CC2)cc(OC)c1OC (centres undefined) | nt | nt | i | nt | nt | i
CC(=O)OCC1=C(C(=O)OC(C)(C)C)N2C(=O)[C@@H](NC(=O)Cc3ccccc3)[C@H]2SC1 | i | nt | 94 | nt | nt | 96
CCOc1ccc2nc(NC(=O)c3ccoc3C)sc2c1 | i | i | i | 81.5 | i | i
Cc1cccc(Cn2nnc3c2C(=O)c2ccccc2C3=O)c1 | i | i | 85.6 | i | i | i
O=C(NCCN1CCOCC1)c1ccc([N+](=O)[O-])cc1[N+](=O)[O-] | i | i | i | i | i | i
O=C(NCc1nc2ccccc2[nH]1)C1=CC(c2ccc3c(c2)OCO3)CC(OCc2ccc(CO)cc2)O1 (centres undefined) | nt | nt | i | nt | nt | i
Cc1ccc(OCC(=O)OCCN2C(=O)c3ccccc3C2=O)cc1C | i | i | nt | i | i | nt
CC(O)[C@@]1(O)CCC2C3CCC4CC(O)CC[C@]4(C)C3=CC[C@@]21C (some centres undefined) | nt | nt | i | nt | nt | i
CCCOC(=O)C[N+](C)(C)CCOC1CC2CCC1(C)C2(C)C (centres undefined) | i | i | i | i | i | i
CC(=O)OC1CC(OC2C(O)CC(OC3C(O)CC(OC4CCC5(C)C(CCC6C5CC(O)C5(C)C(C7=CC(=O)OC7)CCC65O)C4)OC3C)OC2C)OC(C)C1OC1OC(CO)C(O)C(O)C1O (centres undefined) | i | nt | nt | nt | nt | nt
CN(C)c1ccc(C=C2C(=O)NC(=S)NC2=O)cc1 | i | nt | i | nt | nt | i
COC(=O)c1c(-c2ccccc2)noc1C | i | i | i | i | i | i
CC1=Nc2ccccc2C1=Cc1sc(Nc2ccc(C)cc2)nc1O | nt | nt | i | nt | nt | i
COc1ccc(C)cc1NS(=O)(=O)c1ccc(-c2cnc(C3CC3)o2)cc1 | i | i | i | 58 | i | i
C=CCNC(=O)c1ccc(CSc2nc3ccccc3s2)cc1 | i | i | i | i | i | i
FC(F)Sc1ccc(NC(=S)NC(c2ccccc2)c2ccccc2)cc1 | i | i | 100 | i | i | 99
Cc1nn(-c2ccccc2)nc1C(=O)Nc1nnc(C(F)(F)F)s1 | i | i | 86 | i | i | i
CS(=O)(=O)N(CC(=O)NCC1CCCO1)c1cccc([N+](=O)[O-])c1 (centres undefined) | i | i | i | i | 56 | i
Cc1cc(F)ccc1S(=O)(=O)Nc1nc2ccccc2nc1Cl | i | i | i | i | i | i
CC(O)C1CNC(=O)C(=O)N1CCCCC1CCCCC1 (centres undefined) | nt | nt | i | nt | nt | i
Cc1[nH]n(-c2ccccc2)c(=O)c1/C=N/Nc1nncc(-c2ccccc2)n1 | i | i | nt | 57.2 | i | nt
Cc1cc(N2C(=O)C(O)=C(C(=O)c3cc4ccccc4o3)C2c2ccc(OC(C)C)cc2)no1 (centres undefined) | i | i | 100 | i | i | 100
